For 40 compounds, growth results are on record in PubChem BioAssay (NCI).

About 83,000 compounds went through this panel and 20% of them were active in at least one assay; those are over-represented in the sample as a whole.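 Each cell line was grown in a 96-well plate and treated with one concentration of compound for 48 hours. Values below 10 were considered active.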 The source made the active and inactive calls.

The test deals with NCI-H322M lung. Kind of test: NCI-60 one-dose screen, 48 h (100 = growth as untreated, 0 = no growth, -100 = all killed). Particulars: 10 µM unless noted. As for the experimental part: Growth inhibition of the NCI-H322M human Non-Small Cell Lung tumor cell line is measured as a screen for anti-cancer activity. Cells are grown in 96 well plates and exposed to the test compound for 48 hours. Compounds are tested at a single concentration, which is 10^-5 M for most compounds. The reported endpoint is percent growth (GI% or GIPRCNT), where numbers from 0 - 100% represent growth inhibition, and numbers from -100% - 0 represent cell death. For example, a value of 40 represents 60% growth inhibition. A value of 0 means no net growth occurred over the course of the experiment. A value of -40 indicates 40% of cells at the beginning of the experiment died by the end of the experiment. A value of -100 means all cells are dead at the end of the experiment.
NCI-60 Human Tumor Cell Lines Screen was performed using the standard one-dose NCI protocol, which is described in more detail at https://dtp.cancer.gov/discovery_development/nci-60/default.htm.
Compounds with GIPRCNT values below 10 were considered active. Activity score was based on GIPRCNT using the following formula: […]
Score is 0 for GIPRCNT values of 100 or above, 50 for GIPRCNT values of 0, and 100 for GIPRCNT values of -100.
As for `CNC(=O)c1cc(-c2ccc(NC(=S)Nc3cccc(C(F)(F)F)c3)cc2)nc2cccnc12`, the growth was 96.1% (inactive). Consider `CCCNNC(=O)c1ccc(-c2ccc(NC(=O)CCCCCCC(=O)N[C@H](C(=O)N3C[C@H](O)C[C@H]3C(=O)N[C@@H](C)c3ccc(-c4scnc4C)cc3)C(C)(C)C)cc2)cc1`, for which the growth was 34.7% (inactive).

Turning to `Cc1ccc2c(n1)C(=O)C(Cl)=C(Nc1cccc(C(=O)OC(C)(C)C)c1)C2=O`, the growth was 112% (inactive). Then `CS(=O)(=O)c1nccc(-c2c(-c3cccc(OCc4ccc(Cl)c(C(F)(F)F)c4)c3)nc3sccn23)n1`, with 86.1% (inactive). For the compound `CC1=C(C)C(=O)C(Nc2cccc(C(=O)OC(C)(C)C)c2)=C(Cl)C1=O`, the growth was 99.5% (inactive). Consider `Cc1ccc2c(n1)C(=O)C(Cl)=C(Nc1cccc(C)c1C)C2=O`, for which the growth is 16.9% (inactive).

In the case of `CC1CC(=O)C2=C(C1)Nc1ccc(Br)cc1CC2c1c[nH]c2ccc(Br)cc12` (stereo not given), the growth was 70.9% (inactive).

For `CCCCSC1=C(Cl)CN(c2ccc(Cl)cc2)C1=O`, the growth was 107% (inactive). For `O=C1[C@H]2Cc3c([nH]c4ccccc34)[C@H](c3ccc(Br)cc3)N2C(=O)CN1C1CCN(CC2CCCCC2)CC1`, the growth was 92.8% (inactive). As for `C/C(=N\NC(N)=S)c1nnn(-c2ccc([N+](=O)[O-])cc2)c1C`, the growth was 95.3% (inactive). Then `Clc1ccc(CSc2nnc(-c3ccc(Cl)cc3)n2-c2ccccc2)cc1`, with 92.7% (inactive); and `C#CCn1cc(/C=N/Nc2nc(-c3ccc(Br)cc3)cs2)c2ccccc21`, with 93.6% (inactive); and `NC1=NC2(CCCC2)N(c2ccc(S(=O)(=O)Nc3nccs3)cc2)C(N)=N1`, with 103% (inactive). For `O=C(CSc1nnc(-c2ccc(Cl)cc2)n1-c1ccccc1)Nc1cccc(F)c1`, the growth was 36.7% (inactive). `O=C(CCl)Nc1ccc(NC(=O)c2cc(Cl)ccc2O)c(Cl)c1`: the growth was 96% (inactive). Then `O=C1[C@@H]2Cc3c([nH]c4ccccc34)[C@H](c3ccc(Br)cc3)N2C(=O)CN1C1CCN(Cc2c(Cl)cccc2Cl)CC1`, with 95.1% (inactive); and `O=S1SC(c2ccccc2)=NN1c1cc(F)cc(F)c1` (stereo not given), with 67.9% (inactive); and `CCOP(=O)(OCC)OC[C@]12CCC(C)(C)C[C@H]1C1=CC[C@@H]3[C@@]4(C)CC[C@H](OP(=O)(OCC)OCC)C(C)(C)[C@@H]4CC[C@@]3(C)[C@]1(C)CC2`, with 83.7% (inactive).

Consider `NS(=O)(=O)c1ccc(Nc2nc(Nc3ccccc3)nc(N3N=C(c4ccc(Cl)cc4)CC3c3ccc(Cl)cc3)n2)cc1` (stereo not given), for which the growth is 64.5% (inactive). Consider `CC1(C)CC[C@]2(C(=O)NCCCCCCN(CCCN)CCCN)CC[C@]3(C)C(=CC[C@@H]4[C@@]5(C)CC[C@H](O)C(C)(C)[C@@H]5CC[C@]43C)[C@@H]2C1`, for which the growth is 95.1% (inactive).

`CC(Nc1c(C#N)cnc2ccc(-c3cncc(-c4n[nH]c(=O)o4)c3)cc12)c1ccccc1` (stereo not given): the growth is -4.15% (active).

`O=C(CSc1cc[n+](CCCCO)c2ccccc12)n1ccc2ccccc21`: the growth was 96.8% (inactive). Then `O=C1Nc2cc(Cl)ccc2/C1=C\c1ccc(OCc2ccccc2)cc1`, with 99.5% (inactive). As to `COc1ccc(OC)c(CCn2cncc2-c2c[nH]c3ccc(Cl)cc23)c1`, the growth was 88.4% (inactive). As to `COc1cc2oc(-c3cccc(NC(=O)[C@@H](N)C(C)C)c3)cc(=O)c2c(OC)c1OC`, the growth was 102% (inactive). Regarding `CC(C)(C)c1cc(NC(=O)Nc2ccc(-c3cn4c5c(sc4n3)CCc3cn(CCCN4CCCCC4)cc3-5)cc2)no1`, the growth was -78.8% (active). Regarding `Brc1cccc(-c2cc(-c3cnc4c(c3)OCCO4)n[nH]2)c1`, the growth is 45.2% (inactive). For the compound `O=C1Nc2ccccc2/C1=C/c1ccc(OCC(=O)c2ccccc2)cc1`, the growth was 98% (inactive). As for `CC(=O)OC[C@@]12Oc3c(cccc3-c3ccc(O)c4c3O[C@]3(COC(C)=O)C(=C4O)C(=O)C[C@H](C)[C@@H]3OC(C)=O)C(O)=C1C(=O)C[C@H](C)[C@@H]2OC(C)=O`, the growth is 33.1% (inactive). `Cn1cc(C2=C(c3coc4cc(Br)ccc34)C(=O)NC2=O)c2ccccc21`: the growth was 82.2% (inactive). Regarding `CCc1cc(OC(=O)N2CCC(N3CCCCC3)CC2)ccc1Nc1cc(-c2ccc(-n3cccn3)cc2)[nH]n1`, the growth is 101% (inactive). Then `Cc1ccc2c(n1)C(=O)C(Cl)=C(Nc1ccc(C#N)cc1)C2=O`, with 109% (inactive). Take `O=C(Nc1ccc(Cl)c(C(F)(F)F)c1)Nc1ccc2c(ccn2C(=O)c2cccc(F)c2)c1`: the growth was 73.1% (inactive). In the case of `O=C1[C@@H]2Cc3c([nH]c4ccccc34)[C@@H](c3ccc(Cl)cc3)N2C(=O)CN1C1CCN(Cc2ccccc2)CC1`, the growth was 87.2% (inactive). As to `CC1(C)C=Cc2cc(/C(N)=N/C(N)=N/c3nc4ccccc4s3)ccc2O1`, the growth is 93.8% (inactive). As to `COc1ccc2[nH]cc(-c3nn4cc(-c5ccncc5)nc4s3)c2c1`, the growth is 78.2% (inactive). `CC1=C(C)C(=O)C(Nc2ccc(C)cc2)=C(Br)C1=O`: the growth was 104% (inactive). Next, `O=S(=O)(NCCCNc1nccc(-c2[nH]c(-c3ccccc3)nc2-c2ccc(F)c(O)c2)n1)c1cccc2ccccc12`: 98.2% (inactive).

Turning to `O=C(/C=C/c1csc(Br)n1)NO`, the growth is 33.1% (inactive). Turning to `C[C@H]1OCC2(CCN(c3cnc(C(=O)Nc4cc(F)cc5cccnc45)cn3)CC2)[C@H]1N`, the growth was 81.4% (inactive).
